PubChem BioAssay (EPA / NIEHS)
Inconclusive results are not listed. Calls of active or inactive are those of the source. The calls were made as follows: active = hit-call score of the fitted dose curve at least 0.9, where 1 is the maximum; inconclusive = response in the unintended direction; inactive = score below 0.9.

What follows are compounds tested against human Casein Kinase 1-delta (CK1D), CSNK1D (gene 1453) (UniProt P48730) (assay: NVS_ENZ_hCK1D: NovaScreen (NVS) Enzymatic Assay for human Casein Kinase 1-delta (CK1D) (AID 2283148)).
Procedure: NVS_ENZ_hCK1D is a biochemical, single-readout assay that uses extracted gene-proteins in a cell-free assay. Measurements were taken 1 hour after chemical dosing in a 384-well plate.NVS_ENZ_hCK1D is one of one assay component(s) measured or calculated from the NVS_ENZ_hCK1D assay. It is designed to make measurements of enzyme activity, a form of enzyme reporter, as detected with fluorescence intensity signals by Fluorescence and electrophoretic mobility shift technology.Data from the assay component NVS_ENZ_hCK1D was analyzed into 1 assay endpoint. This assay endpoint, NVS_ENZ_hCK1D, was analyzed in the positive analysis fitting direction relative to DMSO as the negative control and baseline of activity. Using a type of enzyme reporter, loss-of-signal activity can be used to understand changes in the enzymatic activity as they relate to the gene CSNK1D. Furthermore, this assay endpoint can be referred to as a primary readout, because this assay has produced multiple assay endpoints where this one serves a enzymatic activity function. To generalize the intended target to other relatable targets, this assay endpoint is annotated to the kinase intended target family, where the subfamily is serine/threonine kinase.
Binding assays used specific radioligands (tritiated, iodinated) with non-radioactive competitive displacement ligands in agonist or antagonist protocols (as indicated) and various reference compounds and inhibitors to titrate specific binding to receptors and transporters. Most enzyme assays (CYPs, kinases, phosphatases, proteases, HDACs) used recombinant protein and specific substrates (fluorescence mostly, some colorimetric and radioactive) and inhibitors, followed by a biochemical separation of substrate and product. All assays for the biochemical HTS were initially run in duplicate at a single concentration (10 uM for CYP450 assays and 25 uM for all others). Assay-chemical combinations meeting a pre-defined threshold (e.g., 30% inhibition and other criteria defined below) were then run in singleton concentration-response format with maximum concentration of 20 uM for CYPs and 50 uM for all others. Each assay was run with positive and negative controls, and concurrent controls on every plate. The follow-up (secondary) screen tested active chemical-pairs in concentration series, as well as a few additional assays not tested in the primary screen, some selected negative inactives, and several cases re-run in the concentration series for confirmatory purposes.

human Casein Kinase 1-delta (CK1D), CSNK1D (gene 1453), sequence (P48730 whole entry, looked up): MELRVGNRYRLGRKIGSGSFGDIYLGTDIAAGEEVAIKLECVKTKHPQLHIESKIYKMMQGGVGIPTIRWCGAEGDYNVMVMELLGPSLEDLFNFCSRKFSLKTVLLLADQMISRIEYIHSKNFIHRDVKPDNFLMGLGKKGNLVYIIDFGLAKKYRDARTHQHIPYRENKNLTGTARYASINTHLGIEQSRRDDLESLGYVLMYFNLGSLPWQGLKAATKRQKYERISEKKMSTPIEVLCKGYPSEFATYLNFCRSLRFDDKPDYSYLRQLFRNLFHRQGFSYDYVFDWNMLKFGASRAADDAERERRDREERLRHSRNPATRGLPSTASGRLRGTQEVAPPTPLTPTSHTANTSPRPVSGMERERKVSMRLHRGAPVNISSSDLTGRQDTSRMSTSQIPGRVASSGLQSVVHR

Structure (SMILES)	AC50	outcome
COc1ccc2sc(C(=O)Nc3nnn[nH]3)c(OC(C)C)c2c1	0.385 µM (active)	
Cc1ccc(N)cc1O		inactive
O=C(O)c1cccc(N(Cc2cccnc2)c2ccc(OC(F)F)c(OC(F)F)c2)c1	10.9 µM (active)	
O=C(O)c1cccc(Oc2ccccc2)c1		inactive
Nc1nc2ncc(CNc3ccc(C(=O)N[C@@H](CCC(=O)O)C(=O)O)cc3)nc2c(=O)[nH]1	11.4 µM (active)	
CCOC(=O)COc1ccc2c(c1)CC(NCC(O)c1cccc(Cl)c1)CC2 (stereo not drawn)		inactive
C1=CCCC=CCCC=CCC1		inactive
O=C(O)CCN(C1(C(=O)NO)CCCC1)S(=O)(=O)c1ccc(Oc2ccc(F)cc2)cc1		inactive
Cn1c(=O)cc(Oc2ccc(F)cc2F)c2cnc(NCC(C)(C)O)nc21	0.0119 µM (active)	
CN(C)c1ccc(N=NS(=O)(=O)O)cc1		inactive
COc1ccc(/C=C/S(=O)(=O)NC(=O)c2ccc(C)cc2Cl)cc1	30.5 µM (active)	
Cc1[nH]cnc1C[C@H]1CCc2c(C)c3ccccc3n2C1=O	13.9 µM (active)	
Cn1c(=O)c2c(ncn2C)n(C)c1=O		inactive
